The supplement of paper PMC13380429

Key:
[1] = test system: Vero E6 infected with SARS-CoV-2; test: morphology score (similarity to uninfected cells); higher = more like uninfected cells; conditions: 24 h
[2] = test system: Vero E6 infected with SARS-CoV-2; test: SARS-CoV-2 infection rate relative to infected DMSO; higher = more infection, active = 60 or less; conditions: 24 h

SMILES | morphology score [1] | SARS-CoV-2 infection rate [2]
CC(C)(C)NS(=O)(=O)c1cncc(-c2cc(F)c3nc(N)nn3c2)c1 (10 µM) | 0.0263 | 104% (inactive)
O=C(/C=C/c1ccc(O)c(O)c1)c1ccc(O)cc1O [butein] (10 µM) | 0.256 | 106% (inactive)
Cc1cccc(NC(=O)N[C@@H]2N=C(c3ccccc3)c3ccccc3N(C)C2=O)c1 (10 µM) | 0.0212 | 106% (inactive)
CCOC(=O)[C@H](CCc1ccccc1)N[C@@H](C)C(=O)N1C(=O)N(C)C[C@H]1C(=O)O [imidapril] (10 µM) | -0.0373 | 117% (inactive)
CN1CCC(=C2c3ccccc3CCc3sccc32)CC1 [pizotifen] (10 µM) | 0.285 | 94.5% (inactive)
COC(=O)C1=CO[C@@H](O)[C@@H]2C(CO)=CC[C@H]12 [genipin] (10 µM) | 0.291 | 112% (inactive)
CCCSc1ccc2[nH]c(NC(=O)OC)nc2c1 [albendazole] (0.833333 µM) | 0.0557 | 98% (inactive)
COC(=O)[C@@]12OC[C@]34[C@H]([C@@H](O)[C@@H]1O)[C@@]1(C)CC(=O)C(O)=C(C)[C@@H]1C[C@H]3OC(=O)[C@H](OC(=O)/C=C(\C)C(C)C)[C@@H]24 [bruceantin] (0.833333 µM) | -0.0265 | 109% (inactive)
COc1ccc2[nH]c([S+]([O-])Cc3ncc(C)c(OC)c3C)nc2c1 (centres undefined) [omeprazole] (10 µM) | 0.0924 | 104% (inactive)
CCOc1cc2ncc(C#N)c(Nc3ccc(OCc4cccc(F)c4)c(Cl)c3)c2cc1NC(=O)/C=C/CN(C)C (10 µM) | -0.202 | 99.5% (inactive)
O=C(O)C(Cc1ccccc1[N+](=O)[O-])=NNc1nc(-c2ccc(Cl)c(Cl)c2)cs1 (10 µM) | 0.23 | 102% (inactive)
COc1cc2c(cc1OC)-c1c/c(=N\c3c(C)cc(C)cc3C)n(C)c(=O)n1CC2 [trequinsin] (10 µM) | 0.541 | 87.5% (inactive)
C[C@@H](N)[C@@H](O)c1ccccc1 [1S,2R-phenylpropanolamine] (10 µM) | -0.131 | 114% (inactive)
COC(=O)[C@H](NC(=O)c1cc(-c2ccccc2)nc2ccccc12)c1ccccc1 (10 µM) | 0.0787 | 100% (inactive)
CCC[C@@]1(CCc2ccccc2)CC(O)=C([C@H](CC)c2cccc(NS(=O)(=O)c3ccc(C(F)(F)F)cn3)c2)C(=O)O1 [tipranavir] (10 µM) | 0.183 | 94.5% (inactive)
CN1CCCC(n2nc(Cc3ccc(Cl)cc3)c3ccccc3c2=O)CC1 (centres undefined) [azelastine] (10 µM) | 0.458 | 72% (inactive)
C[C@@H](O)[C@H](N)C(=O)N1CCC[C@H]1C(=O)N1CCC[C@H]1C(=O)N[C@H](C(N)=O)[C@@H](C)O [rapastinel] (10 µM) | -0.00969 | 94% (inactive)
Oc1ccc(CC2NCCc3cc(O)c(O)cc32)cc1 (centres undefined) [higenamine] (0.833333 µM) | 0.0764 | 103% (inactive)
CN[C@@H]1[C@H](O)[C@H](NC)[C@H]2O[C@@]3(O)C(=O)C[C@@H](C)O[C@H]3O[C@@H]2[C@H]1O [spectinomycin] (0.833333 µM) | 0.0353 | 102% (inactive)
CC(C)(C)NCC(O)COc1cccc2[nH]c(=O)[nH]c12 (centres undefined) (10 µM) | 0.0723 | 103% (inactive)
N[C@H]1C[C@@H]1c1ccc(-c2cccc(O)c2)cc1 (10 µM) | 0.246 | 87% (inactive)
C=C[C@@H]1C[C@]1(NC(=O)[C@@H]1C[C@@H](Oc2ncc(OC)c3ccc(Cl)cc23)CN1C(=O)[C@@H](NC(=O)OC(C)(C)C)C(C)(C)C)C(=O)NS(=O)(=O)C1CC1 [asunaprevir] (10 µM) | 0.192 | 85% (inactive)
C=CC(=O)Nc1cccc(Oc2nc(Nc3ccc(N4CCN(C)CC4)cc3OC)ncc2Cl)c1 (0.833333 µM) | -0.0953 | 115% (inactive)
Cc1cccc(C)c1NC(=O)c1ccccc1C(=O)O [ftaxilide] (10 µM) | -0.12 | 106% (inactive)
Clc1ccc([C@]23CNC[C@H]2C3)cc1Cl [amitifadine] (10 µM) | 0.0575 | 110% (inactive)
CN(C)CC/C=C1\c2ccccc2CSc2ccccc21 [dosulepin] (10 µM) | 0.188 | 99.5% (inactive)
O=c1ccc2ccc(O)c(O)c2o1 [daphnetin] (10 µM) | 0.0316 | 110% (inactive)
